# Rows were chosen to be rich in hits. Some 0.51% of all compounds tested hit in one or more screens of this group.
# FMDV antiviral: shows antiviral activity against foot and mouth disease virus; FMDV antiviral cell assay, firefly luciferase signal; Potency, µM (series often up to 57.5 µM), for the others: top-dose activity change, negative = inhibition, most hits filed as inhibitors; AID 1745856; actives 0.23% (n = 120,000); further: nearly all actives have a fitted effect of over 60% in size
# FMDV RLuc: antivirals against foot and mouth disease virus replicon; actives 0.32% (n = 120,000); FMDV replicon cells, Renilla luciferase signal; AID 1745857; Potency, µM (titrated, usually from 57.5 µM), inactives show top-dose activity change, negative = inhibition, usual class: inhibitors; further: nearly all actives have a fitted effect of over 55% in size
# Starred values were filed as active, the others as inactive; ? = inconclusive; [ ] = dose if it differs, or a comment. The call rests on the fitted dose curve. On the % scale 0 is the no-effect control and ±100 the full control effect; potency means the concentration at half of the fitted maximal effect.
SMILES,FMDV antiviral,FMDV RLuc
CCS(=O)(=O)c1ncc(N(Cc2ccccc2)Cc2ccco2)c(C(=O)Nc2cccc(Cl)c2C)n1,-6%,18%
CCc1ccc(-c2noc(CSc3ccc(S(=O)(=O)N4CCN(C)CC4)cn3)n2)cc1,6%,-30%
CNc1nc2c(c(=O)n(C)c(=O)n2C)n1CC(O)COc1ccc(C)cc1 (stereo not drawn),?,11µM*
O=[N+]([O-])c1ccc(NC(c2ccccc2)c2ccccn2)c2ccncc12 (stereo not drawn),-8%,-4%
COc1cc(C(=O)N2CCN(c3nccs3)CC2)cc(Cl)c1OC(C)C,-22%,-2%
CCOC(=O)CS(=O)(=O)c1nc(-c2ccc(F)cc2)cc(C(F)(F)F)n1,?,28µM*
CC(C)(C)c1ccc2c(c1)OCCOCCOCCOc1cc(C(C)(C)C)ccc1OCCOCCOCCO2,?,28µM*
COc1ccc(NC(=O)CCn2cnc3onc(-c4ccc(F)cc4)c3c2=O)cc1OC,?,4µM*
COc1cccc(C(=O)/C(=C/c2ccccn2)c2nc3ccccc3o2)c1,-105%,?
COCCOc1ccc(C(=O)/C=C/c2cc(OC)c(OC)c(OC)c2)cc1,?,28µM*
O=[N+]([O-])c1ccccc1S(=O)(=O)NCc1cccs1,10%,129%
Nc1nnnn1NCc1cc(Cl)ccc1OCc1ccc(Cl)cc1Cl,-28%,54%
CC(C)CCC(C)NC(=O)c1ccc(CN2CCCC2=O)cc1 (stereo not drawn),97%,4%
CC(c1ccc(S(C)(=O)=O)cc1)N(C)S(=O)(=O)c1cccc(Cl)c1 (stereo not drawn),1%,26%
O=C(Nc1ccc2ccccc2n1)c1ccc(S(=O)(=O)NC2CC2)cc1,-2%,-4%
Nc1nccnc1C(=O)NCc1ccc(OCc2cccc(F)c2)cc1,?,11µM*
CN1CCN(c2oc(-c3ccc(Cl)cc3)nc2C#N)CC1,44%,13%
CCn1c2c(c(=O)n3ncc(C(=O)Nc4ccc(F)c(Cl)c4)c13)CN(Cc1ccc(OC)cc1)CC2,-8%,-4%
COC(=O)Cc1c(C)c2ccc(OCc3ccc(Cl)cc3)cc2oc1=O,163%,16%
O=C(CCCc1c[nH]c2ccccc12)Nc1cccc2cnccc12,?,11µM*
O=C1CSc2ccc(C(=O)Nc3ccccc3)cc2N1,171%,5%
O=C(Nc1cccnc1)C1=C(c2ccccc2)S(=O)(=O)CCO1,?,25µM*
O=c1[nH]c2ccc(Cl)cc2c(-c2ccccc2)c1CN1CCCCC1,2%,-3%
CC(C)=CC(=O)Nc1ccc(OC2CCCC2)cc1,0%,10%
Cc1c2cnn(-c3ccccc3)c(=O)c2c(C)n1CC(=O)N1CCN(c2cccc(Cl)c2)CC1,-8%,-3%
SMILES,FMDV antiviral,FMDV RLuc
Cc1cc(C)c2oc(-c3cccc(NC(=O)C(C)C)c3C)nc2c1,21%,-1%
Cc1sc(NC(=O)c2ccco2)nc1-c1ccc2c(c1)N(C)C(=O)CO2,4%,-1%
CCOc1ccc(NC(=O)c2cc(=O)c3ccccc3o2)cc1OCC,17%,7%
Cc1nc2c3c(C)c(C)n(Cc4cccnc4)c3ncn2n1,2%,-4%
CC(C)c1nc2oc3c(=O)n(C)cnc3c2c2c1CCC2,-3%,-3%
CCCCCc1ccc(-c2ccc(C(=O)Oc3ccc(OCCCC)cc3)cc2)nc1,0%,5%
CC1(C)CC(=O)C2=C(C1)Nc1[nH]n(-c3ccccc3)c(=O)c1C2c1ccc(F)cc1 (stereo not drawn),43%,156%
COc1ccc2c(C)c(CCC(=O)NCc3ccc(S(=O)(=O)N(C)C)cc3)c(=O)oc2c1,-6%,-16%
Cc1nc2cc(-c3cccc(F)c3)nn2c(C)c1CCC(=O)Nc1ccc(F)c(Cl)c1,2.2µM*,-2%
Cc1ccc(CN2C3=NCCCN3c3ccccc32)cc1,7%,-8%
Cc1nc2ccccc2c(=O)n1-c1ccc(NC(=O)c2cccc([N+](=O)[O-])c2)cc1,7%,-22%
CCC1CN(C(=O)N2CCC(C(=O)N3CCN(c4cc(C)ccc4C)CC3)CC2)c2ccccc2O1 (stereo not drawn),20µM*,?
CCCc1cc(=O)[nH]c(SC(C)C(=O)NC(=O)NC2CCCCC2)n1 (stereo not drawn),10µM*,?
Cc1ccc(C)c(N2CCN(C(=O)Cn3c(C)c4cnn(-c5ccccc5)c(=O)c4c3C)CC2)c1,25µM*,22µM*
CCOc1ccc(C(=O)Nc2ccc3c(c2)N(C(C)=O)CCC3)cc1OCC,?,4%
O=C(CSc1cnc2ccccc2n1)c1ccc2c(c1)OCCO2,13%,0%
O=C(Nc1ccc(N2CCN(Cc3ccccc3)CC2)cc1)c1cnc2ccccc2n1,?,7.9µM*
CCCOc1ccc(C(=O)Nc2ccc(NC(=O)c3ccc(Br)cc3)cc2)cc1,7%,-8%
COc1ccc(NC(=O)c2c(NCc3cccs3)sc3c2CCCC3)cc1,2%,8.9µM*
COc1ccc(S(=O)(=O)N(C)C)cc1NC(=O)Cc1nn(C)c(=O)c2ccccc12,0%,29%
O=S(=O)(Cc1coc(-c2ccccc2)n1)CC1CCCO1 (stereo not drawn),73%,8%
CCN(CC)S(=O)(=O)c1ccc(N(C)C)c(NS(=O)(=O)c2ccccc2C(F)(F)F)c1,1%,248%
Cc1cc(C)c(NC(=O)Cn2nnc(C(=O)NCc3cccs3)c2N)c(C)c1,35µM*,-3%
c1ccc(C(CNCc2cccnc2)N2CCCC2)cc1 (stereo not drawn),-19%,-9%
CCOc1ccccc1NC(=O)CN(C)S(=O)(=O)c1ccc2nc(C)sc2c1,?,32µM*
SMILES,FMDV antiviral,FMDV RLuc
O=C(CN(C1CCCCC1)S(=O)(=O)c1ccc(Br)cc1)Nc1ccc(F)cc1F,2%,199%
CCn1c(=O)n(CC)c2cc(Sc3ccccc3)c(NC(=O)c3cccc(OC)c3)cc21,7%,9%
CC(C)c1ccc(NC(=O)CSc2nc(=O)n(Cc3cccnc3)c3c2CCC3)cc1,?,8.9µM*
Cc1nc(-c2ccc(CNC(=O)c3nccnc3N)s2)cs1,?,8.9µM*
Cc1ccc(C(=O)N2CCC(c3nc4cc(C(F)(F)F)ccc4s3)CC2)cn1,?,14µM*
CNC(=O)c1cccc(OCc2coc(-c3cccc(F)c3)n2)c1,-16%,13µM*
O=C(/C=C/c1ccc(Cl)c(Cl)c1)c1ccccc1OC(F)F,28%,39%
CCn1c2c(c(=O)n3ncc(C(=O)N4CCN(c5ccc(Cl)cc5)CC4)c13)CN(Cc1ccc(OC)cc1)CC2,?,22µM*
COC(=O)C(C#N)c1nc2ccccc2nc1Cl (stereo not drawn),17%,-3%
Cc1ccc(CN(C)Cc2cc(=O)oc3ccc(C)cc23)cc1,7%,0%
O=C(O)c1cccc(NC(=S)N/N=C/c2ccc([N+](=O)[O-])cc2)c1,2µM*,7%
C[C@H]1O[C@@H](O[C@H]2CC[C@]3(C=O)[C@H]4CC[C@]5(C)[C@H](C6=CC(=O)OC6)CC[C@]5(O)[C@@H]4CC[C@]3(O)C2)C[C@H](O)[C@@H]1O,?,0.25µM*
COc1ccc(Nc2cc(C)nc(Nc3ccc(NC(=O)CC(C)(C)C)cc3)n2)cc1,?,22µM*
CCNc1nc(-c2ccc(S(=O)(=O)N3CCCCCC3)cc2)cs1,-9%,-13%
COc1cc(/C=C2\NC(=O)NC2=O)c(Br)cc1OCC(=O)O,-15%,-8%
Cc1nc2ccccc2c(=O)n1-c1ccc(NC(=O)c2ccc([N+](=O)[O-])cc2)cc1,?,2.8µM*
O=C(NC1(C(=O)O)CCCCC1)C1CCC1,1%,6%
O=C(Nc1ccncc1)c1ccc(-c2ccccc2)cc1,-11%,3.2µM*
O=S1OCCSc2sc(=S)sc2SCCO1,3%,0%
O/N=C1\CCCc2c1nc(-c1ccccc1)n2O,22%,-3%

# Bioassay records from PubChem.
